Data published in PubChem BioAssay AID493005 (National Center for Advancing Translational Sciences (NCATS), 2010).
Screen size: about 340,000 compounds; fewer than 10 were called active. Calls come from the whole dose curve; as a rule, active = well fitted inhibition curve with a large enough effect in the main read-out, with a control signal flat (not every such curve was filed as active); inconclusive = small, poorly fitted or top-dose-only effect, or effect the other way, or a change in a side signal; inactive = no such curve, though single readings can be large or run the other way. These entries were drawn from the full list.

What follows are compounds tested against Tumor susceptibility gene 101 protein (Homo sapiens) (UniProt Q99816) (assay: qHTS Assay for Iinhibitors of HIV-1 Budding by Blocking the Interaction of PTAP/TSG101). Details: Fluorescence polarization, FITC-PTAP peptide / Tsg101 binding; series mostly up to 115 µM.
Chain of Tumor susceptibility gene 101 protein (Homo sapiens) (Q99816 whole entry, looked up): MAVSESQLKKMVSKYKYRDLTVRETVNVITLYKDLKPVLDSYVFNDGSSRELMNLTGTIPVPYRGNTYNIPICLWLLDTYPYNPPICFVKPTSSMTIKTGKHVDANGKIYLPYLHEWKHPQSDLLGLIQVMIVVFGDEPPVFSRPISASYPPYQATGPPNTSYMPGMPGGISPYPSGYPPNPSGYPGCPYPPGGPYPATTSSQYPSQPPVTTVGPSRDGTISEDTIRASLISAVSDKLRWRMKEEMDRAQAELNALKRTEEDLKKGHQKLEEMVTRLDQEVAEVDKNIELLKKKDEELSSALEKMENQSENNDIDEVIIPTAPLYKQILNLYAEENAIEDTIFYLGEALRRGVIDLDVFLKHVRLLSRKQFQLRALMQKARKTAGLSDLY
Source text: NIH Molecular Libraries Probe Production Network [MLPCN] NIH Chemical Genomics Center [NCGC] MLPCN Grant: 1 R03 MH087464-01A1 PI Name: Dr. Eric Freed, NCI NCGC Assay Overview: Stages of the HIV-1 replication cycle, specifically virus assembly and release, provide underexploited targets for the development of novel antiviral inhibitors. The late stages of HIV-1 replication are mediated by the Gag precursor protein, Pr55Gag. Expression of Pr55Gag is both necessary and sufficient for the production of virus-like particles from Gag-expressing cells. The Gag protein hijacks key host proteins involved in endocytic machinery of the host cell to promote endosomal processing and viral budding. The budding process requires a direct interaction between a […] (PTAP) motif in the p6 domain of Gag and the cellular endosomal sorting protein known as Tsg101. In this way, the Gag PTAP motif promotes the host cells to recruit viral particles to the plasma membrane where the new viral particles are released, effectively turning the host cells into viral factories. A fluorescence anisotropy assay has been developed to quantitatively measure the PTAP-Tsg101 interaction which can be used to screen for inhibitors of this interaction.
NCGC Assay Protocol Summary: Two uL of the Tsg101 binding domain in buffer (10 mM HEPES pH 7.5; 0.15 M NaCl, 0.01% Tween 20; 3 mM EDTA;0.1 mM TCEP) was dispensed into Greiner black MB 1536-well plates (final concentration 10 uM). Then, 23 nL of compounds or DMSO were delivered to each well using a pin tool. Finally, 2 uL of a FITC-labeled peptide containing the PTAP motif (1) in the same buffer was dispensed (50 nM final concentration) and the binding was allowed to proceed for 20 min. at r.t. Fluorescent polarization was determined using FITC excitation and polarized emission filters on a Perkin Elmer Viewlux. Keywords: Tsg101, PTAP, Gag, HIV, fluorescent polarization, MLSMR, MLPCN, NIH Roadmap, qHTS, NCGC

outcome, inactive:
Cc1cc(C)cc(-c2nnc(SCC(=O)NC3CC3)o2)c1
CCc1cccc(C)c1NC(=S)N(CCCN1CCN(C)CC1)Cc1cccs1
COc1cccc(NC(=O)Cn2c3ccc(F)cc3c3nc4n(c(=O)c32)CCS4)c1
O=S(=O)(NN=C1CCCCCCC1)c1ccc(Br)cc1
Cn1c2ccccc2n2c(=O)c(=O)n(CC(=O)c3ccc(F)cc3)nc12
CCOc1ccc(NC(=O)COc2ccc(C(=O)N3CCC(C(N)=O)CC3)cc2OC)cc1
CC(NS(=O)(=O)c1ccccc1)c1n[nH]c(=S)n1-c1ccccc1 (configuration not stated)
O=C(O)C1CCCCC1C(=O)N1CCN(S(=O)(=O)c2ccc(F)cc2)CC1 (configuration not stated)
COc1ccc(OCc2n[nH]c(=S)n2N)cc1
Cc1ccccc1-n1cc(CNC(=O)CC2C(=O)NCCN2C/C=C/c2ccccc2)cn1 (configuration not stated)
CN1CCCN(C(=O)C2CCCCC2)CC1
CCc1nc(SCC(=O)Nc2ccccc2OC)n[nH]1
CC(=O)N(CN1C(=O)C2CC=CCC2C1=O)c1cccc(Cl)c1 (configuration not stated)
O=C(O)CCN(Cc1ccccc1)S(=O)(=O)c1c(Cl)cccc1Cl
CSc1nc2nc(-c3cccc(C(F)(F)F)c3)ccn2n1
CC(=O)n1cc([C@@H]2C=C(C(=O)N3CCN(Cc4ccc5c(c4)OCO5)CC3)O[C@H](OCc3ccc(CO)cc3)C2)c2ccccc21
CC(=O)N1CCOc2ccc(S(=O)(=O)N3CCC(C(=O)Nc4ccccc4F)CC3)cc21
COc1ccc(Cl)cc1NS(=O)(=O)c1cccc(C(=O)NCC2CCCO2)c1 (configuration not stated)
CC1=C2C(=O)OC(c3ccoc3)C2(C)CCC1 (configuration not stated)
C/C(=N\N1CCN(Cc2ccc(C)cc2)CC1)c1ccco1
O=C1CCC(=O)N1CCOP1(=O)COc2ccccc2OC1
O=C1c2ccccc2NC(c2ccccc2O)N1NS(=O)(=O)c1ccccc1 (configuration not stated)
COc1cccc(C(=O)Nc2cc3c(cc2Br)OCCCO3)c1
COc1ccccc1C(=O)Nc1ccnn1C1CCN(C(=O)C(C)(C)C)CC1
O=C(CCSc1ccccc1)NCCSc1ccccn1
CCCCC(=O)NC(c1ccc(OC)c(OC)c1)c1ccc2cccnc2c1O (configuration not stated)
CN(C)CCNC(=O)c1ccc(Cl)c2cc3ccccc3nc12
CCCCN(C(=O)CSCC(=O)Nc1ccc(OC)cc1)c1c(N)n(CCC)c(=O)[nH]c1=O
C=CCN1C(=O)C(Cc2ccc(OCC)cc2)SC1=Nc1ccc(C(=O)O)cc1 (configuration not stated)
O=C(O)CN(Cc1ccco1)S(=O)(=O)c1ccc(F)cc1
CCN(CC)S(=O)(=O)c1cccc(NC(=O)c2ccc(S(=O)(=O)N3CCCC3)cc2)c1
CC(NCCO)C(=O)C12CC3CC(CC(C3)C1)C2 (configuration not stated)
COCCNC(=O)C(OC(=O)c1cccs1)c1ccc(F)cc1 (configuration not stated)
O=C1NC(Nc2nc3ccccc3s2)(C(F)(F)F)C(=O)N1C1CCCCC1 (configuration not stated)
COC(=O)c1cc(NC(=O)CC2C(=O)NCCN2C(=O)c2ccc(F)cc2)cc(C(=O)OC)c1 (configuration not stated)
Cc1occc(=O)c1OCc1c(Cl)cccc1Cl
CCCCc1ccc(NS(=O)(=O)c2cccc(C(=O)N3CCCN(C)CC3)c2)cc1
CCC(=O)N1c2ccc(S(=O)(=O)NCc3ccco3)cc2CC1C (configuration not stated)
Cc1nnc(SCCCCSc2nnc(C)c(=O)[nH]2)[nH]c1=O
CCOC(=O)c1cccc(NC(=O)CCc2nnc3ccc(N4CCOCC4)nn23)c1
CCCC[C@H]1COCCS(=O)(=O)N1Cc1cccc(Cl)c1
C/C=C/c1ccc(OCC(=O)NNC(=O)CN(C)S(=O)(=O)c2ccc(C)cc2)c(OC)c1
CC(C)(C)c1cc(NC(=O)NN2CCOCC2)nn1-c1c(Cl)cc(Cl)cc1Cl
COc1ccc(OC)c(C(O)c2nc3ccccc3n2C)c1 (configuration not stated)
NC(=O)C1(N2CCCC2)CCN(Cc2ccccc2)CC1
CCOC(=O)C1CN(S(=O)(=O)c2ccc(F)cc2)C1
CC(C)(C)n1cnnc1Sc1ccc([N+](=O)[O-])cn1
O=C(COC(=O)/C=C/c1cccc(Cl)c1)NCc1cccs1
Cc1onc(-c2c(F)cccc2Cl)c1C(=O)Nc1cccc(S(=O)(=O)N2CCCCC2)c1
CSc1sc(C(=O)NC(=O)NCc2cccnc2)c(C)c1-c1ccon1
Cc1nn(-c2ccccc2)c2c1C(c1cccc([N+](=O)[O-])c1)N(c1ccccc1)C(=O)N2 (configuration not stated)
CC1(C)C2CCC13CS(=O)(=O)NC3C2 (configuration not stated)
Cc1nc(Nc2ccccc2C)c2cnn(C)c2n1
O=C1N[C@@H](Cc2ccccc2)C(=O)N2[C@@H]3N(S(=O)(=O)c4ccc(F)cc4)c4ccccc4[C@]3(Br)C[C@@H]12
CCC1=C(OC(=O)N(CC)CC)N2C(=O)OC(=NCC3CC3)[C@]2(C)[C@H]2C1=CC[C@H]1C(=O)N(CC(=O)OC)C(=O)[C@H]12
CC(C)N1CCc2c(sc(NC(=O)Cc3ccccc3)c2C#N)C1
C#CCCCc1nc2ccccc2c(=O)n1N
CCCCN1CC(CO)Oc2cccc(F)c2S1(=O)=O (configuration not stated)
CCCc1nc(SCC(=O)Nc2ccccc2OC)c2c(=O)n(C)c(=O)n(C)c2n1
CC(=O)Nc1cccc(NC(=O)CSc2nccn2Cc2ccc(F)cc2)c1
N#Cc1cccc(OC(=O)c2ccc3c(=O)n4c(nc3c2)CCC4)c1
CSc1ccccc1NC(=O)CN(C)CC(=O)Nc1cccc(Br)c1
CN(C)/C(=N\OC(=O)c1ccccc1)c1nonc1N
CCOc1ccc(NC(=O)[C@H](C)NC(=O)C2CC(=O)N(c3ccc(OC)cc3)C2)cc1 (some centres not stated)
COc1cc(C2NC(=O)NC(c3ccccc3)=C2C(C)=O)c(Br)cc1OCC(N)=O (configuration not stated)
Cc1ccc(C(NC(=O)N2CCCC2)C(Cl)(Cl)Cl)cc1F (configuration not stated)
CCn1c(CC(=O)Nc2ccccc2C)nnc1SCC(=O)NC1=NCCS1
